# Tested on: PPARa:RXRa (NR concentration 270 nM, RXRa partner concentration 90 nM)
# Assay: PBM binding z-score (relative to random genomic background probes); higher = stronger binding; sequences stand for … in GC…GCGATTGACAGCGTAGAATGAAGG
# Procedure, shortened: (§1)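 Binding z-scores take random background probes as their reference. They come from custom Agilent 4×180K protein-binding microarrays incubated 1 h with ligand-free nuclear receptor dimers, with antibodies against each partner (one per run) detecting binding. Scanned fluorescence was regression-normalized.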
row,Sequence,PBM binding z-score
1,GCTGACGGGTCAAAGGTTATAGCATGAATAGAAT,6.99
2,ATCGAAAGGTTGACGAGGTGAGTATACACCGTTT,1.79
3,CCTAATGGGCCATTCAGAGGTCATTGATCATATG,3.68
4,CAAACTAGCTCAAGGTCAAAGTCGGTTTGTGCCA,4.17
5,TAGCCTAGATCAGATCGGGCCAGTATACGCTATA,-1.18
6,CCTAGCAGGTCAGGGTCACTCAAGCATTTCGCTT,4.61
7,TAGCCTAGGTCATGCGAGCCAGTATAGTGTCGGC,3.6
8,CCTACTGGGCCCAAAAGGTCATTGATGCCGATAA,4.61
9,TCTAGTTGGTCAAAGGTCACACATTCGAAATGCG,6.86
10,AGAATGAGGTTAAGAACAGGGAAACAGAATACAT,3.18
11,GATACAGGGTCAAGGCAAGAGTACGCGTATTGAT,6.03
12,CCTTACGGGTCAAGCTTATAGCACGGGTGGTACG,4.93
13,CTACCAAGGTGAACAAGGTCCTTGATTACTATTC,1.57
14,TCTCGGAGGACACGAAAGGTCAGAGCTCGACATC,3.45
15,TCTATTAGTTGATTACGGCAACCGAAACAGCGGA,0.921
16,ATCGAAAGGTCGGAGGTGAGTATACCCACCCGAA,3.57
17,TGAATGAGGTTAAAGTTCAGGGAACGTGGCGTCG,6.3
18,CCTTACGGGTCACTCCAGTTTATAGCATCGGAGT,4.4
19,ACTAGTAGTTGACTTAGGGCAACCGATACGACGC,-0.00302
20,ACAGACAGGGGAGTGAAGGTAACTCAGCTGGACG,0.211

row,Sequence,PBM binding z-score
1,TAGCCTATGTCATGCGGGCCAGTATAGTGTCGGC,-0.683
2,CCTACTGGGCCAAAGGTCATTGTTTCCAATGCTC,6.74
3,CCGACTGGGGCAAGGTTACCTTAACGCACAGCCA,1.97
4,CATACAGGGTCAGATAGGCCAGAGTAGGGACGGC,4.26
5,CCAGACAGGTGAGAAGGGAACTCAGCCTCGATTA,-0.0624
6,CTCGAAAGGTCGTGCTCAGTTGAGTATACCAAAC,4.85
7,GGAACGAGGGCATTCGAGTTGATAGAATGGCGAT,1.27
8,ATCGAAAGGTCGACGAGGTGTGTATACACCGTTT,4.22
9,TCTAGTAGGTTACCAATGGGGCATTCAGCTTTCT,2.14
10,GCTAGCAGGGCATTTGGGTCACTCAATGACGGGC,1.77
11,ACAGACAAGTGAGTGAAGGTAACTCAGCTGGACG,-0.314
12,TCGTATAGGTAAAAGGTGAAAGTCGGTGTGGTAA,4.51
13,GCTCGGAGGACAAGGTCAGAGCTTTGTCCGTAGA,2.5
14,CCGAGTAGGTTATGGCGCATTCAGGCAACGGTGA,0.62
15,CCTACTGGGCCATTCAGACGTCATTGATCATATG,0.168
16,AGAATGAGGTTACCAAAAATCAGGGAAACGCTTG,3.2
17,CCTCGGAGGACAGAAGTTCAGAGCTGTCCGCTTT,-0.198
18,GCTTGTAGATCAAGGTTAAGATAGACTAAGCTAA,1.66
19,CAAACTAGGTCAAGAGGTCAAAGTACGCTTCCCG,6.64
20,ATCGAAATGTCGACGAGGTGAGTATACACCGTTT,0.206

# Tested on: PPARg:RXRa (NR concentration 180 nM, RXRa partner concentration 90 nM)
# Assay: as above
# Procedure, shortened: as §1
row,Sequence,PBM binding z-score
1,GCTGACGGGTCAAAGGTTATAGCATGAATAGAAT,9.41
2,ATCGAAAGGTTGACGAGGTGAGTATACACCGTTT,0.968
3,CCTAATGGGCCATTCAGAGGTCATTGATCATATG,1.37
4,CAAACTAGCTCAAGGTCAAAGTCGGTTTGTGCCA,1.21
5,TAGCCTAGATCAGATCGGGCCAGTATACGCTATA,0.218
6,CCTAGCAGGTCAGGGTCACTCAAGCATTTCGCTT,3.59
7,TAGCCTAGGTCATGCGAGCCAGTATAGTGTCGGC,2.35
8,CCTACTGGGCCCAAAAGGTCATTGATGCCGATAA,1.78
9,TCTAGTTGGTCAAAGGTCACACATTCGAAATGCG,11.5
10,AGAATGAGGTTAAGAACAGGGAAACAGAATACAT,2.15
11,GATACAGGGTCAAGGCAAGAGTACGCGTATTGAT,6.09
12,CCTTACGGGTCAAGCTTATAGCACGGGTGGTACG,4.12
13,CTACCAAGGTGAACAAGGTCCTTGATTACTATTC,0.578
14,TCTCGGAGGACACGAAAGGTCAGAGCTCGACATC,1.37
15,TCTATTAGTTGATTACGGCAACCGAAACAGCGGA,0.134
16,ATCGAAAGGTCGGAGGTGAGTATACCCACCCGAA,2.78
17,TGAATGAGGTTAAAGTTCAGGGAACGTGGCGTCG,9.26
18,CCTTACGGGTCACTCCAGTTTATAGCATCGGAGT,3.25
19,ACTAGTAGTTGACTTAGGGCAACCGATACGACGC,0.852
20,ACAGACAGGGGAGTGAAGGTAACTCAGCTGGACG,0.82

row,Sequence,PBM binding z-score
1,TAGCCTATGTCATGCGGGCCAGTATAGTGTCGGC,0.11
2,CCTACTGGGCCAAAGGTCATTGTTTCCAATGCTC,11.7
3,CCGACTGGGGCAAGGTTACCTTAACGCACAGCCA,2.58
4,CATACAGGGTCAGATAGGCCAGAGTAGGGACGGC,3.15
5,CCAGACAGGTGAGAAGGGAACTCAGCCTCGATTA,0.318
6,CTCGAAAGGTCGTGCTCAGTTGAGTATACCAAAC,2.54
7,GGAACGAGGGCATTCGAGTTGATAGAATGGCGAT,0.965
8,ATCGAAAGGTCGACGAGGTGTGTATACACCGTTT,2.22
9,TCTAGTAGGTTACCAATGGGGCATTCAGCTTTCT,2.38
10,GCTAGCAGGGCATTTGGGTCACTCAATGACGGGC,1.28
11,ACAGACAAGTGAGTGAAGGTAACTCAGCTGGACG,0.674
12,TCGTATAGGTAAAAGGTGAAAGTCGGTGTGGTAA,6.49
13,GCTCGGAGGACAAGGTCAGAGCTTTGTCCGTAGA,0.957
14,CCGAGTAGGTTATGGCGCATTCAGGCAACGGTGA,0.319
15,CCTACTGGGCCATTCAGACGTCATTGATCATATG,0.616
16,AGAATGAGGTTACCAAAAATCAGGGAAACGCTTG,2.49
17,CCTCGGAGGACAGAAGTTCAGAGCTGTCCGCTTT,-0.643
18,GCTTGTAGATCAAGGTTAAGATAGACTAAGCTAA,1.17
19,CAAACTAGGTCAAGAGGTCAAAGTACGCTTCCCG,10
20,ATCGAAATGTCGACGAGGTGAGTATACACCGTTT,0.897

# From the supplement of paper PMC6555819
